Pol eta inh: DNA polymerase eta (human) inhibition; actives 1.2% (n = 390,000); Potency, µM (top dose mostly 114 µM), inactives show at the top dose activity change, negative = inhibition, hits mostly inhibitors; recombinant Pol eta, fluorescent DNA replication assay; AID 588591; Q9Y253; note: % is set by controls: 0 for no effect and ±100 for the full control effect
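Fluorescent replication assay: 50 nM final substrate added after a 15 min room-temperature compound preincubation with 10 nM enzyme. Signal taken at 0 min and again at 10 min.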
POLI inh: blocks human DNA polymerase iota activity; Pol iota fluorescent replication assay, 10 min; Potency, µM (doses to about 115 µM), for the others: at the highest dose activity, negative = inhibition, most hits filed as inhibitors; Q9UNA4; actives 1% (n = 390,000)
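Pol iota at 10 nM preincubated 15 min with compounds at room temperature; reaction started with fluorescent substrate, 50 nM final. Fluorescence read kinetically at 0 and 10 min; buffer-only wells as negative control.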
POLB inh: blocks human DNA polymerase beta activity. Potency, µM (series often up to 114 µM), without a hit: top-dose activity change, negative = inhibition, usual class: inhibitors. actives 1.3% (n = 340,000). Pol beta primer extension/strand displacement, fluorescence kinetic. AID 485314; note: % is set by controls: 0 for no effect and ±100 for the full control effect
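Pol beta (10 nM) was preincubated with compound for 15 min at room temperature. The reaction was then started with 50 nM substrate and read immediately and after a further 10 min at room temperature.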
APE1 inh: blocks human APE1 abasic DNA cleavage. P27695. actives 0.35% (n = 350,000). recombinant APE1, TAMRA/BHQ-2 abasic DNA cleavage fluorescence. Potency, µM (highest dose often 65.8 µM), for inactives: at the highest dose activity change, negative = inhibition, hits mostly inhibitors;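 note: plate controls were vehicle for no effect and reference inhibitor for full effect; nearly all actives have a fitted effect of over 55% in size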
Target sequence (P27695 whole entry, looked up): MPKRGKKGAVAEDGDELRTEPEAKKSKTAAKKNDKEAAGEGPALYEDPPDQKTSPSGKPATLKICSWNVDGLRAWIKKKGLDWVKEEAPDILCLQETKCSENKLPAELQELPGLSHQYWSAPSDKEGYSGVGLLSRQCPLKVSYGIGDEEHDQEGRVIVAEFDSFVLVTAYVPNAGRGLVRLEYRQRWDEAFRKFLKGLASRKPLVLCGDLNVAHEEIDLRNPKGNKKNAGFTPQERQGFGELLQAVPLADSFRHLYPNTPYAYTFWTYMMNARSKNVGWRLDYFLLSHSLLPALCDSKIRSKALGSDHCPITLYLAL
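Step 1: APE1 (0.75 nM) with compound, 15 min RT. Step 2: add 50 nM fluorophore/quencher THF duplex. Step 3: three fluorescence reads 60 s apart (525/598 nm); read 3 minus read 1 = reaction progress.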
Pol kappa inh: DNA polymerase kappa (human) inhibition; purified Pol kappa, fluorescent DNA synthesis assay, 10 min; Potency, µM (titrated, usually from 107 µM), for inactives: top-dose activity, negative = inhibition, hits mostly inhibitors; actives 0.53% (n = 400,000); AID 588579; note: % is set by controls: 0 for no effect and ±100 for the full control effect
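Here, compound and 10 nM enzyme are combined for 15 min at room temperature; adding 50 nM substrate (final) starts DNA synthesis, tracked by fluorescence at 0 and 10 min against buffer-only wells.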
GLS inhibitor: glutaminase GLS (human) inhibition; Potency, µM (series often up to 45.5 µM), without a hit: at the highest dose activity change, negative = inhibition, most hits filed as inhibitors; GLS enzymatic activity, qHTS titration; actives 0.21% (n = 410,000); AID 624170; O94925; note: % is set by controls: 0 for no effect and ±100 for the full control effect
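Enzyme dispensed in phosphate buffer (45 mM, pH 8.2, 0.02% Tween-20), compounds pinned in, then 1 mM L-glutamine solution and the glutamate oxidase–HRP–Amplex Red mix added; fluorescence read immediately and again after 30 min at room temperature.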
PGK validate: validation of Trypanosoma brucei phosphoglycerate kinase inhibitors; TbPGK coupled GAPDH assay, Kinase-Glo luminescence; Potency, µM (doses to about 57.5 µM), without a hit: at the highest dose activity change, negative = inhibition, hits mostly inhibitors; actives 79% (n = 500); AID 686980; shares compounds with Pol kappa inh; note: % is set by controls: 0 for no effect and ±100 for the full control effect; nearly all actives have a fitted effect of over 65% in size
Pol iota confirm: Human Pol iota inhibitor confirmatory assay; shares compounds with Pol kappa inh; Pol iota primer extension, TAMRA/BHQ fluorescence; Potency, µM, actives largely listed as inhibitors; actives 77% (n = 1,500); AID 720496
* hit, by the source's call; [ ] = dose if it differs, or a comment. In the library only some 2.4% were active in any assay of this set; here they are far more common. Calls come from the whole dose curve; as a rule, active = well fitted curve in the direction sought with a large enough effect; inconclusive = small, poorly fitted or top-dose-only effect, or another doubt; inactive = no such curve, though single readings can be large; an effect the other way counts as inactive or inconclusive. Potency is the fitted concentration of half-maximal effect.

Results for Cc1ccc(-c2nc(-c3ccccn3)no2)cc1 ?
Pol eta inh: -7%; POLI inh: 7%; POLB inh: 10%; APE1 inh: -5%; Pol kappa inh: -6%; GLS inhibitor: 3%; PGK validate: 15µM*

How did Nc1cc(N)nc(SCCc2ccccc2)n1 do in these assays?
Pol eta inh: 11%; POLI inh: 114%; POLB inh: 1%; APE1 inh: 14%; Pol kappa inh: -7%; GLS inhibitor: -6%

Results for C=CCn1c(=O)[nH]c2cc(C(=O)N3CCN(c4ccc(C(C)=O)cc4)CC3)ccc2c1=O ?
Pol eta inh: inconclusive; POLI inh: inconclusive; POLB inh: 35µM*; APE1 inh: -7%; Pol kappa inh: inconclusive; GLS inhibitor: -3%; Pol iota confirm: 47*

Results for C/C(=N\Nc1ccc(Cl)c(C(=O)O)c1)c1ccccn1 ?
Pol eta inh: -13%; POLI inh: -8%; POLB inh: 2%; APE1 inh: -4%; Pol kappa inh: -4%; GLS inhibitor: 4%

What do the screens show for `CCCSc1ccc2nc(-c3ccccc3)cn2c1`?
Pol eta inh: -12%; POLI inh: -12%; POLB inh: 0%; APE1 inh: 1%; Pol kappa inh: -28%; GLS inhibitor: 7%; PGK validate: 18µM*

How did CCn1c(O)c(/C=C/C=C/C=Nc2ccccc2)sc1=S do in these assays?
Pol eta inh: -12%; POLI inh: inconclusive; POLB inh: 1%; APE1 inh: -7%; Pol kappa inh: -26%; GLS inhibitor: 1%

What do the screens show for `O=C1Nc2cc3c(cc2C1=O)sc1ccccc13`?
Pol eta inh: 45µM*; POLI inh: 32µM*; POLB inh: 40µM*; APE1 inh: 0%; Pol kappa inh: inconclusive; GLS inhibitor: -32%; Pol iota confirm: inconclusive

How did CCC(=O)OC1(C)C(=O)C2=COC(c3ccc(OC)cc3)=CC2=C(Br)C1=O (stereo unspecified) do in these assays?
Pol eta inh: 45µM*; POLI inh: inconclusive; POLB inh: inconclusive; APE1 inh: 5%; Pol kappa inh: inconclusive; GLS inhibitor: 15%; PGK validate: 21µM*

How did Cc1ccnc(NS(=O)(=O)c2ccc(NC(=O)c3ccc(S(=O)(=O)N4CC(C)OC(C)C4)cc3)cc2)n1 (stereo unspecified) do in these assays?
Pol eta inh: -7%; POLI inh: 6%; POLB inh: -3%; APE1 inh: 14%; Pol kappa inh: -10%; GLS inhibitor: -1%

How did CCCOc1ccc(C(=O)c2nc3c(n2O)CCCC3)cc1 do in these assays?
Pol eta inh: inconclusive; POLI inh: 70%; POLB inh: 4%; APE1 inh: -5%; Pol kappa inh: -15%

What do the screens show for `COc1ccc(-c2cc3ccccc3oc2=O)cc1NC(=O)c1ccc(Br)o1`?
Pol eta inh: 11µM*; POLI inh: inconclusive; POLB inh: inconclusive; APE1 inh: 0%; Pol kappa inh: 8%; GLS inhibitor: -1%; Pol iota confirm: inconclusive

Results for O=C(Nc1nc2ccccc2[nH]1)c1ccccc1F ?
Pol eta inh: -17%; POLI inh: 21%; POLB inh: 19%; APE1 inh: -4%; Pol kappa inh: 3%; GLS inhibitor: -5%; PGK validate: 8.2µM*

What do the screens show for `N#CC(C#N)=C(N)/C(C#N)=C/c1cc(O)c(O)c(O)c1`?
Pol eta inh: inconclusive; POLI inh: inconclusive; APE1 inh: inconclusive; Pol kappa inh: 0.79µM*; GLS inhibitor: 35%; Pol iota confirm: 47*

What do the screens show for `O=C(CCN1C(=O)/C(=C/C=C/c2ccccc2)SC1=S)Nc1cccnc1`?
Pol eta inh: 5µM*; POLI inh: inconclusive; POLB inh: 20%; APE1 inh: -1%; Pol kappa inh: -4%; GLS inhibitor: 9%; Pol iota confirm: 9.5*

Results for O=C(N/N=C\c1ccc(OC(=O)c2cccs2)cc1)c1ccc(Cl)cc1 ?
Pol eta inh: 3.2µM*; POLI inh: inconclusive; POLB inh: 3.2µM*; APE1 inh: 4%; Pol kappa inh: -7%; GLS inhibitor: 1%; Pol iota confirm: inconclusive

How did CSc1nc(O)c(/C=C2\C=Nc3ccccc32)[nH]1 do in these assays?
Pol eta inh: -15%; POLI inh: -11%; POLB inh: 4%; APE1 inh: 0%; Pol kappa inh: -14%; GLS inhibitor: 13%

What do the screens show for `CC(C)[C@@H]1NC(=O)[C@@H](Cc2ccccc2)NC(=O)[C@H](CC(=O)O)NC(=O)CNC(=O)[C@H](CCCN=C(N)N)NC1=O`?
APE1 inh: -2%; Pol kappa inh: 16%[60.1 µM]

Results for COc1cc(/C=N/Nc2ccccc2C(F)(F)F)ccc1O ?
Pol eta inh: -15%; POLI inh: 48%; POLB inh: -2%; APE1 inh: -9%; Pol kappa inh: -16%; GLS inhibitor: 14%

Results for COc1ccc(C(=O)COC(=O)Cn2[nH]c(=O)c3ccccc3c2=O)c(OC)c1 ?
Pol eta inh: -2%; POLI inh: 13%; APE1 inh: -4%; Pol kappa inh: -14%; GLS inhibitor: 1%

What do the screens show for `CC1OC(Oc2c(-c3cc(O)c(O)c(O)c3)oc3cc(O)cc(O)c3c2=O)C(O)C(O)C1O` (stereo unspecified)?
Pol eta inh: inconclusive; POLI inh: inconclusive; POLB inh: 14µM*; APE1 inh: 7%; Pol kappa inh: 50µM*; GLS inhibitor: 42%; Pol iota confirm: inconclusive

How did CCCCCCCC(=O)O[C@H](CC(=O)O)C[N+](C)(C)C do in these assays?
APE1 inh: -4%; Pol kappa inh: -7%[19.4 µM]

How did O=C(O)CCCNC(=O)/C=C/c1ccco1 do in these assays?
Pol eta inh: 4µM*; POLI inh: inconclusive; POLB inh: 2.8µM*; APE1 inh: inconclusive; Pol kappa inh: 50µM*; GLS inhibitor: 33%; PGK validate: inconclusive

Screening data: PubChem BioAssay, National Center for Advancing Translational Sciences (NCATS)
